# Test results taken from PubChem BioAssay (Tox21).
# Records with an inconclusive call do not appear. Entries that show only a call come without a potency. The source made the active and inactive calls. Unless noted, calls follow the shape of the dose curve; as a rule, active = well fitted curve in the direction sought with a large enough effect in the repeat runs; inconclusive = weak or mixed curves; inactive = no such curve, though single readings can be large; an effect the other way counts as inactive or inconclusive.
# Columns and labels:
# [1] = qHTS assay to identify small molecule agonists of the sonic hedgehog signaling (Shh) pathway (AID 1259368; calls by dose curve;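 also: NIH/3T3-derived 3T3Gli1-Luc cells carrying a stable Gli1-driven firefly luciferase reporter; series mostly up to about 92 µM; nearly all actives have a fitted effect of over 15% in size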)
# In short: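 Luminescent signal was taken as a measure of Gli1-controlled luciferase expression in stably transfected NIH/3T3-derived cells that had been treated for 24 hr with compounds delivered in DMSO.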
# [2] = qHTS assay to identify small molecule antagonists of the sonic hedgehog signaling (Shh) pathway (AID 1259369; calls by dose curve; also: nearly all actives have a fitted effect of over 45% in size; also: potency is read from the fitted curve at half-maximal effect)
# In short: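 Screening used 3T3Gli1-Luc cells at 2,000 per well, compounds delivered in DMSO, and conditioned medium as agonist stimulus; plates incubated 24hr at 37 C and 5% CO2 before a 30min luciferase step.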
# [3] = qHTS assay to identify small molecule agonists of the androgen receptor (AR) signaling pathway in the presence of an antagonist - cell viability counter screen (AID 1259379); also: nearly all actives have a fitted effect of over 25% in size; also: potency is read from the fitted curve at half-maximal effect
# In short: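 In MDA-kb2 cells (human breast carcinoma, MMTV-luciferase), compounds at 15 concentrations plus 3.0uM nilutamide; 16 hr, 37C, 0% CO2; CellTiter-Fluor fluorescence read for viability.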
# [4] = target: Androgen receptor (Homo sapiens) (UniProt P10275); assay: qHTS assay to identify small molecule agonists of the androgen receptor (AR) signaling pathway in the presence of an antagonist (AID 1259381; calls by dose curve; also: nearly all actives have a fitted effect of over 15% in size; also: potency is read from the fitted curve at half-maximal effect)
# Sequence of Androgen receptor (Homo sapiens) (P10275 whole entry, looked up): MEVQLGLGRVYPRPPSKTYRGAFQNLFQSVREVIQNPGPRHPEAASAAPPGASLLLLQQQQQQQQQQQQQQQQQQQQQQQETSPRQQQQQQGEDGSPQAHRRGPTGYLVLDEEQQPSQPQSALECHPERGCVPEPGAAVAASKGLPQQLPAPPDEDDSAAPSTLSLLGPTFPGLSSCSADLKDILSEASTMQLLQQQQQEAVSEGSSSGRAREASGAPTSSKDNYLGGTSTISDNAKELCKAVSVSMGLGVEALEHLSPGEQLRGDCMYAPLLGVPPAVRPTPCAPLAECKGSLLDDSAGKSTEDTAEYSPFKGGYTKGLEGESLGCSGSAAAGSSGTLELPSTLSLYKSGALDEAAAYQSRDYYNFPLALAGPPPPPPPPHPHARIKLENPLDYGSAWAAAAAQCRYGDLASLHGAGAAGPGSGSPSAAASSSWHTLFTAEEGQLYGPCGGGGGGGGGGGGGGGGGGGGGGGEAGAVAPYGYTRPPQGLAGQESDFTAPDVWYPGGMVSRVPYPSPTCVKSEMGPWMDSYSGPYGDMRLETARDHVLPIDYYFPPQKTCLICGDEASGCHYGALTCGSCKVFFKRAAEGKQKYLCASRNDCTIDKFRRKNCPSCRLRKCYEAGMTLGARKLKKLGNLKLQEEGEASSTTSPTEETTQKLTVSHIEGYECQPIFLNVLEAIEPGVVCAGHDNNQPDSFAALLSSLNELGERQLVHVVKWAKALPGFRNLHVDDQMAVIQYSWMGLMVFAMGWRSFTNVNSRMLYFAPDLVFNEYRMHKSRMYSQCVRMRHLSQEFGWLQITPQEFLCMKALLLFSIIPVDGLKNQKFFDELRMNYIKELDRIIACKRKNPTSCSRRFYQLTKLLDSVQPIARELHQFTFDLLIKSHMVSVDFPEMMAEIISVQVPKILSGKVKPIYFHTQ
# In short: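 Here, 15-concentration compound series were pin-transferred onto MDA-kb2 MMTV-luciferase cells already dosed with nilutamide (3.0uM final). After 16hr at 37C, ONE-Glo was added and luminescence read 30min later at room temperature.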
# [5] = qHTS assay to identify small molecule antagonists of the estrogen receptor beta (ER-beta) signaling pathway - cell viability counter screen (AID 1259382); also: series mostly up to about 92 µM; nearly all actives have a fitted effect of over 55% in size
# In short: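 Tox21 10K library tested in qHTS format on ER-beta-bla HEK293T cells stimulated with 1nM E2; 16 hr treatment at 37C. Same-well CellTiter-Glo luminescence served as the cell viability measure.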
# [6] = target: Estrogen receptor (Homo sapiens) (UniProt P03372); assay: qHTS assay to identify small molecule agonists of the estrogen receptor alpha (ER-alpha) signaling pathway in the presence of an antagonist (AID 1259383; calls by dose curve; also: top concentration of the series differs between compounds; nearly all actives have a fitted effect of over 15% in size)
# Sequence of Estrogen receptor (Homo sapiens) (P03372 whole entry, looked up): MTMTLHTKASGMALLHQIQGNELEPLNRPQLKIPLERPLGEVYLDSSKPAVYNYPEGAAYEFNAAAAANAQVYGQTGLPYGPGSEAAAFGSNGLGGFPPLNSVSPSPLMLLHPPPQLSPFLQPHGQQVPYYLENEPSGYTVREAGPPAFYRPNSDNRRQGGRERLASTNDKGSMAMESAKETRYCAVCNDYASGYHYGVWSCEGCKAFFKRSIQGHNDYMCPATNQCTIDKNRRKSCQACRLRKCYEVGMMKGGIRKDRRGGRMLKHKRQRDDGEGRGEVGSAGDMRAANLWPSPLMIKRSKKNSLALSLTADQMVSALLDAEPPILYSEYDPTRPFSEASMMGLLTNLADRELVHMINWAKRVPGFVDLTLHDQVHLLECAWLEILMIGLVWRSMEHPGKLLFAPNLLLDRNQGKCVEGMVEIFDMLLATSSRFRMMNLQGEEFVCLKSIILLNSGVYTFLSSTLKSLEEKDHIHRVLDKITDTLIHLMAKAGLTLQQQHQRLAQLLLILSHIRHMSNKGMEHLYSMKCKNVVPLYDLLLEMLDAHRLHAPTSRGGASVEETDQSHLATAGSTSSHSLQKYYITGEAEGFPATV
# In short: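 In VM7Luc4E2 cells, 4,000 per well, compounds at 15 concentrations were co-incubated 22hr at 37C with 10.0nM final ICI-182,780. Luminescence from the stably transfected 4×ERE-luciferase reporter was recorded 30min after ONE-Glo addition.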
# [7] = qHTS assay to identify small molecule agonists or antagonists of the thyroid stimulating hormone receptor (TSHR) signaling pathway - wild type cell line counter screen (AID 1259384; calls by dose curve)
# In short: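 Wild-type Hek293 cells, 800/well, 18 h at 37C, then compound with Ro20-1724 for 30 min RT. cAMP by HTRF (cAMP-d2/anti-cAMP cryptate), 1 h RT, fluorescence read. 15 concentrations, triplicates.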
# [8] = target: Thyrotropin receptor (Homo sapiens) (UniProt P16473); assay: qHTS assay to identify small molecule antagonists of the thyroid stimulating hormone receptor (TSHR) signaling pathway (AID 1259385; calls by dose curve; also: nearly all actives have a fitted effect of over 20% in size)
# Sequence of Thyrotropin receptor (Homo sapiens) (P16473 whole entry, looked up): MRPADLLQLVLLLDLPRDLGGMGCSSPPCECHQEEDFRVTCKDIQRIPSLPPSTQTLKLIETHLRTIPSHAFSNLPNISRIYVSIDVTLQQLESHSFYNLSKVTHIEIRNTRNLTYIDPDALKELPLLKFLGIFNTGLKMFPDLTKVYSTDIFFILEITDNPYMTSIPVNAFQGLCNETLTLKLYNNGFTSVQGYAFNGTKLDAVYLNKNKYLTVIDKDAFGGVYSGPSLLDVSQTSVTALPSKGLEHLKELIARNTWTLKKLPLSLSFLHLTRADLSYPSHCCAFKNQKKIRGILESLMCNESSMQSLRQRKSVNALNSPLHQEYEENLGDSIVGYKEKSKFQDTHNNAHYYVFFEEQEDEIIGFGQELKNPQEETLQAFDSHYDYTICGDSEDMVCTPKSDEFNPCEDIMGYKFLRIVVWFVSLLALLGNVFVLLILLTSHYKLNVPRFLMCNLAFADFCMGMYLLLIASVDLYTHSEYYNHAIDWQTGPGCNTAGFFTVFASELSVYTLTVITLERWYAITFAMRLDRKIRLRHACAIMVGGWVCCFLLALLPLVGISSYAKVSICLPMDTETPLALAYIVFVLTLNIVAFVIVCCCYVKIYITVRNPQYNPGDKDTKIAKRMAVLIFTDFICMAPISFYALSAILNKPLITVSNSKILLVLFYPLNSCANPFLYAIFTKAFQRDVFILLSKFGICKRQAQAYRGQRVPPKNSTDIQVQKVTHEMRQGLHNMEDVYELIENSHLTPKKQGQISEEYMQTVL
# In short: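 TSHR-HEK293 cells (800/well) plated 18 h, then compounds with Ro20-1724 and TSH at 1.5 ng/mL final, 30 min at room temperature. cAMP quantified by HTRF (cAMP-d2/anti-cAMP-cryptate, 1 h); 15 concentrations in triplicate.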
# [9] = qHTS assay to identify small molecule agonists of the estrogen receptor alpha (ER-alpha) signaling pathway in the presence of an antagonist - cell viability counter screen (AID 1259386);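 also: cells exposed to compounds for 22 h at 37 °C before the viability read; nearly all actives have a fitted effect of over 30% in size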; also: potency is read from the fitted curve at half-maximal effect
# In short: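 Fluorescent CellTiter-Fluor viability signal from VM7Luc4E2 cells, with the reagent added during the final hour of a 22hr compound exposure at 37C in the presence of 10.0nM ICI-182,780.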
# [10] = target: Progesterone receptor (Homo sapiens) (UniProt P06401); assay: qHTS assay to identify small molecule agonists of the progesterone receptor (PR) signaling pathway (AID 1346784; calls by dose curve; also: nearly all actives have a fitted effect of over 30% in size; also: potency is read from the fitted curve at half-maximal effect)
# Sequence of Progesterone receptor (Homo sapiens) (P06401 whole entry, looked up): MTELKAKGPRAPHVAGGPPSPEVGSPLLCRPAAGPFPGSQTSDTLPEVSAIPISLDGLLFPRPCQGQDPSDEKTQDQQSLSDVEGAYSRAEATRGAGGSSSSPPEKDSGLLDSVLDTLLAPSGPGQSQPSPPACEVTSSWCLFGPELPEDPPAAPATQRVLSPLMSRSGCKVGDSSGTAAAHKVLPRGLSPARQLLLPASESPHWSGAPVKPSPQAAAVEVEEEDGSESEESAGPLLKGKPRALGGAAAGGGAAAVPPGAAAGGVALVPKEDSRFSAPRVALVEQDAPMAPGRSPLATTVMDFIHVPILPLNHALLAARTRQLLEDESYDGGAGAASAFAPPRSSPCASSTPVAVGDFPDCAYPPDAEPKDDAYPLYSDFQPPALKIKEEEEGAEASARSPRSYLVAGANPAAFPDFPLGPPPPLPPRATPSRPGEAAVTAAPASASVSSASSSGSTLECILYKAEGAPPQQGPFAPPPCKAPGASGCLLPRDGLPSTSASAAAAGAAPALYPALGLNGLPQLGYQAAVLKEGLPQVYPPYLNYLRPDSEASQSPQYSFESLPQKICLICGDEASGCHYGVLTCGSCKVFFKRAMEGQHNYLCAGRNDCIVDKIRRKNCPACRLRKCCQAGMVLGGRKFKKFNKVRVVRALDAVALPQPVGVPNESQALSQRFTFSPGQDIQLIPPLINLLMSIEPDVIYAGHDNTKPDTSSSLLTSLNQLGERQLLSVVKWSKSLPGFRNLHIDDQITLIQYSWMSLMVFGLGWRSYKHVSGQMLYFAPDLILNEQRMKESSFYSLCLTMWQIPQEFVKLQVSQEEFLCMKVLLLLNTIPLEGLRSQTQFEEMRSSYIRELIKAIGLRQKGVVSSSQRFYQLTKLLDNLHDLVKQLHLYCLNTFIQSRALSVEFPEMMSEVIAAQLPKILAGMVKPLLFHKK
# In short: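 Fluorescence from LiveBLAzer B/G FRET substrate cleavage (2 hr, RT) reported PR activation in PR-UAS-bla HEK 293T cells treated 16 hr at 37C/5% CO2 with compounds; medium contained 2% charcoal-stripped FBS.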
# [11] = qHTS assay to identify small molecule antagonists of the progesterone receptor (PR) signaling pathway - cell viability counter screen (AID 1346798); also: series mostly up to about 92 µM; nearly all actives have a fitted effect of over 50% in size
# In short: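 CellTiter-Glo luminescence; PR-UAS-bla HEK293T, 3,000 cells/well; compound + R5020, 16 hr, 37C/5% CO2; 30 min RT before read.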
# [12] = qHTS assay to identify small molecule agonists of the progesterone receptor (PR) signaling pathway - cell viability counter screen (AID 1346799; calls by dose curve; also: nearly all actives have a fitted effect of over 45% in size)
# In short: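 In parallel with the beta-lactamase readout, cytotoxicity toward PR-UAS-bla HEK293T cells was measured by CellTiter-Glo luminescence following 16 hr compound incubation in 2% charcoal-stripped FBS medium.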
# [13] = qHTS assay to identify small molecule antagonists of the TGF-beta/Smad signaling pathway - cell viability counter screen (AID 1346824); also: nearly all actives have a fitted effect of over 50% in size
# In short: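 SBE-bla HEK 293T cells, incubated overnight, then compound plus 0.25 ng/mL TGF-beta1 (stock added) for 5 hr at 37 C. Viability was read in the same wells by CellTiter-Glo luminescence after 30 min at room temperature.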
# [14] = qHTS assay to identify small molecule agonists of the TGF-beta/Smad signaling pathway - cell viability counter screen (AID 1346829); also: top concentration of the series differs between compounds; nearly all actives have a fitted effect of over 45% in size
# In short: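 Cytotoxicity counter screen: CellTiter-Glo luminescence (30 min, room temperature) measured in the SBE-bla HEK 293T reporter wells after 5 hr compound treatment at 37 C and the 2 hr substrate step.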
# [15] = qHTS assay to identify small molecule agonists of the TGF-beta/Smad signaling pathway (AID 1346859; active = well fitted activation curve with a large enough effect in the signal ratio in the repeat runs, not every such curve was filed as active; the % refers to the signal ratio; also: series mostly up to about 77 µM)
# In short: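 After overnight seeding, SBE-bla HEK 293T cells are dosed with compounds in DMSO and kept 5 hr at 37 C, 5% CO2. LiveBLAzer-type FRET substrate is then applied for 2 hr at room temperature.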
# [16] = target: Estrogen receptor beta (Homo sapiens) (UniProt Q92731); assay: qHTS assay to identify small molecule agonists of the estrogen receptor beta (ER-beta) signaling pathway (AID 1259377; active = well fitted activation curve with a large enough effect in the signal ratio in the repeat runs, not every such curve was filed as active; the % refers to the signal ratio)
# Sequence of Estrogen receptor beta (Homo sapiens) (Q92731 whole entry, looked up): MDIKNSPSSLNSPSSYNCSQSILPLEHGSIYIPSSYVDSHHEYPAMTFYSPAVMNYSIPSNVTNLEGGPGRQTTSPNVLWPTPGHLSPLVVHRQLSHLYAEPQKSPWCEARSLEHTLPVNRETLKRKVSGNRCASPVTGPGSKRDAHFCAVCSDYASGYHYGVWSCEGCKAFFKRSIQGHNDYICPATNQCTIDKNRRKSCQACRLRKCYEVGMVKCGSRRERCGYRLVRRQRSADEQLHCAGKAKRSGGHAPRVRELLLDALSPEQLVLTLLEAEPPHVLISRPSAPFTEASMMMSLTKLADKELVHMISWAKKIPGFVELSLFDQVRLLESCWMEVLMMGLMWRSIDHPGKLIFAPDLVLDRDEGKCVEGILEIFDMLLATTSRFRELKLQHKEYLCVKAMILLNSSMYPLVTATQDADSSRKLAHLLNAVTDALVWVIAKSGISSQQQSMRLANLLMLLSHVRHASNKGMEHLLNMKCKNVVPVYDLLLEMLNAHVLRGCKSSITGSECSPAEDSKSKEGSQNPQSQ
# In short: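 qHTS in ER-beta-UAS-bla HEK293T cells: 6 hr settling, then 16 hr compound at 37C, then LiveBLAzer substrate 2 h at RT before fluorescence reading.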
# [17] = target: Progesterone receptor (Homo sapiens) (UniProt P06401); assay: qHTS assay to identify small molecule antagonists of the progesterone receptor (PR) signaling pathway (AID 1346795; active = well fitted inhibition curve with a large enough effect in the signal ratio in the repeat runs, not every such curve was filed as active; the % refers to the signal ratio; also: potency is read from the fitted curve at half-maximal effect)
# In short: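 Fluorescence intensity measured 2 hr after adding beta-lactamase FRET substrate to PR-UAS-bla HEK293T cells that had been co-treated 16 hr with compound and 1 nM R5020 (final concentration) in 2% charcoal-stripped FBS.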
# [18] = qHTS assay to identify small molecule agonists of the estrogen receptor beta (ER-beta) signaling pathway - cell viability counter screen (AID 1259380); also: nearly all actives have a fitted effect of over 30% in size
# In short: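 Viability of ER-beta-UAS-bla HEK293T cells was determined by CellTiter-Glo luminescence following 16 hr treatment with test compounds at 37C.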
# [19] = target: Thyrotropin-releasing hormone receptor (Homo sapiens) (UniProt P34981); assay: qHTS assay to identify small molecule antagonists of the thyrotropin-releasing hormone receptor (TRHR) signaling pathway (AID 1346877; active = well fitted inhibition curve with a large enough effect in the repeat runs, not every such curve was filed as active; also: series mostly up to about 51 µM)
# Sequence of Thyrotropin-releasing hormone receptor (Homo sapiens) (P34981 whole entry, looked up): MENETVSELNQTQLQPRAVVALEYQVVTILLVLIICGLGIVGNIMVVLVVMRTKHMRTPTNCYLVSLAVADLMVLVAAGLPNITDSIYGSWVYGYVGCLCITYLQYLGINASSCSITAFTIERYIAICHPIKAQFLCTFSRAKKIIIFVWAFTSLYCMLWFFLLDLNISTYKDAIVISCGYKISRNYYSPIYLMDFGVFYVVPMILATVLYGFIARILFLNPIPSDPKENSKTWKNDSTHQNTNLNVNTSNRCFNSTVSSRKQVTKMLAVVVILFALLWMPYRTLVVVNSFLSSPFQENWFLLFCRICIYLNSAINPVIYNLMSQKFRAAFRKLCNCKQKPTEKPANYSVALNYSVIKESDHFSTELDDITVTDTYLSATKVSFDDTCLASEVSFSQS
# In short: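 In this cell-based calcium flux format, HEK293 cells expressing TRHR received test compound for 5 min before the agonist TRH (1 nM final). Dye loading lasted 2 h at 37 °C.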
# [20] = target: Estrogen receptor beta (Homo sapiens) (UniProt Q92731); assay: qHTS assay to identify small molecule antagonists of the estrogen receptor beta (ER-beta) signaling pathway (AID 1259378; active = well fitted inhibition curve with a large enough effect in the signal ratio in the repeat runs, not every such curve was filed as active; the % refers to the signal ratio)
# In short: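 ER-beta-UAS-bla HEK293T cells in 2% charcoal-stripped FBS medium treated with compound plus 1nM final 17-beta-estradiol for 16 hr at 37C. Beta-lactamase reporter read by FRET substrate fluorescence after 2 hours at room temperature.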
Structure (SMILES),outcome [1],Potency [2],Potency [3],Potency [4],outcome [5],outcome [6],outcome [7],outcome [8],Potency [9],Potency [10],Potency [11],Potency [12],outcome [13],outcome [14],outcome [15],Potency [16],Potency [17],Potency [18],outcome [19],outcome [20]
COc1ccc2nc(SCc3ncc(C)c(OC)c3C)[nH]c2c1,inactive,inactive,inactive,inactive,inactive,inactive,inactive,inactive,inactive,inactive,inactive,inactive,inactive,inactive,inactive,–,–,–,–,–
CCCC/C=C/C=C\C=O,inactive,–,inactive,inactive,inactive,inactive,inactive,inactive,inactive,inactive,inactive,inactive,inactive,inactive,–,inactive,inactive,–,–,–
COc1ccc2c(c1OC)C(=O)O[C@@H]2[C@H]1c2c(cc3c(c2OC)OCO3)CCN1C,inactive,–,–,–,inactive,–,inactive,inactive,–,inactive,inactive,–,inactive,inactive,inactive,–,inactive,inactive,inactive,–
CC(=O)/C=C/C1C(C)=CCC(C)C1(C)C (stereo not given),inactive,–,inactive,–,inactive,inactive,inactive,inactive,inactive,inactive,inactive,inactive,inactive,inactive,inactive,inactive,inactive,inactive,–,inactive
COc1ccc2c(c1)C(=O)N(CCc1ccc(S(=O)(=O)NC(=O)NC3CCCCC3)cc1)C(=O)C2(C)C,inactive,inactive,inactive,21.1 µM (active),inactive,inactive,inactive,inactive,inactive,5.96 µM (active),inactive,–,inactive,inactive,–,–,–,–,inactive,–
CC(=O)Nc1cccc(C)c1,inactive,inactive,inactive,–,–,inactive,inactive,inactive,inactive,inactive,inactive,inactive,inactive,inactive,–,–,inactive,–,–,–
Brc1ccc(-c2ccccc2)cc1,inactive,–,inactive,–,–,–,inactive,–,inactive,inactive,inactive,inactive,inactive,inactive,–,–,–,inactive,–,–
CC(C)(C)c1cc(CCC(=O)NN)cc(C(C)(C)C)c1O,inactive,inactive,inactive,–,–,–,inactive,inactive,–,inactive,inactive,inactive,inactive,inactive,–,–,inactive,–,inactive,–
CCO[Si](CCCS)(OCC)OCC,inactive,–,inactive,–,inactive,–,inactive,inactive,inactive,inactive,inactive,inactive,inactive,inactive,inactive,inactive,inactive,inactive,inactive,inactive
Nc1ccc2cc(S(=O)(=O)O)cc(O)c2c1,inactive,inactive,–,inactive,inactive,inactive,–,–,48.3 µM (active),inactive,inactive,–,inactive,inactive,inactive,–,inactive,inactive,inactive,–
O=C(O)Cc1cn(-c2ccccc2)nc1-c1ccc(Cl)cc1,inactive,inactive,inactive,–,inactive,inactive,inactive,inactive,inactive,inactive,inactive,inactive,inactive,inactive,–,–,inactive,–,inactive,–
CN=C(NC#N)Nc1ccc(C2=NNC(=O)CC2C)cc1 (stereo not given),inactive,inactive,inactive,–,–,–,inactive,inactive,–,inactive,inactive,inactive,inactive,inactive,inactive,–,inactive,inactive,–,–
CC(C)(C)OC(=O)c1ccc(O)cc1,inactive,–,inactive,inactive,–,–,inactive,inactive,inactive,inactive,inactive,–,–,inactive,inactive,–,54.5 µM (active),inactive,inactive,–
OC[C@H](Cc1cccc(O)c1)[C@H](CO)Cc1cccc(O)c1,inactive,62.6 µM (active),inactive,–,–,–,–,–,inactive,inactive,inactive,–,inactive,inactive,inactive,–,inactive,–,inactive,–
O=C(OCC(O)CO)c1ccccc1Nc1ccnc2c(C(F)(F)F)cccc12 (stereo not given),inactive,–,inactive,inactive,–,inactive,inactive,–,inactive,–,–,–,inactive,inactive,–,–,29.8 µM (active),–,inactive,–
CCCCCCOc1ccccc1C(N)=O,inactive,–,–,–,inactive,inactive,inactive,inactive,–,inactive,–,–,inactive,inactive,inactive,inactive,7.5 µM (active),inactive,–,inactive
O=C(O)Cc1ccc(Cl)cc1Cl,inactive,–,inactive,inactive,inactive,inactive,inactive,inactive,inactive,inactive,inactive,inactive,inactive,inactive,–,inactive,inactive,inactive,inactive,–
CC(C)CC(C)CC(C)CC(C)COC(=O)c1ccccc1C(=O)OCC(C)CC(C)CC(C)CC(C)C (stereo not given),inactive,–,inactive,–,inactive,–,inactive,inactive,–,inactive,inactive,–,inactive,inactive,inactive,–,inactive,inactive,inactive,–
CC(=O)Nc1ccc(S(=O)(=O)Nc2ccc([N+](=O)[O-])cc2)cc1,inactive,–,23.7 µM (active),–,inactive,inactive,inactive,inactive,23.7 µM (active),inactive,–,inactive,inactive,inactive,inactive,–,inactive,inactive,inactive,–
C=CC(OCC)OCC,inactive,–,inactive,–,inactive,–,–,–,inactive,inactive,inactive,–,inactive,inactive,inactive,inactive,inactive,inactive,inactive,–
CC1(CO)CN(c2ccccc2)NC1=O (stereo not given),inactive,inactive,inactive,inactive,–,–,inactive,–,inactive,inactive,inactive,inactive,–,inactive,inactive,–,inactive,–,inactive,–
